PAFAH1B3 inh – PAFAH1B3 enzyme inhibitors, primary screen, biochemical, fluorescence polarization, human; inhibition, % at 3.39 µM; AID 492972, 2010; hit rate 0.28% among 340,000; Platelet-activating factor acetylhydrolase IB subunit alpha1 (Homo sapiens), Q15102; recombinant PAFAH1B3, FP-rhodamine probe;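 active = inhibition above the screen-wide average of all tested compounds plus 3 SD, cut at about 25% in these data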;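 also: 0% = enzyme with DMSO only and 100% = wells lacking PAFAH1B3 protein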
Target sequence (Q15102 whole entry, looked up): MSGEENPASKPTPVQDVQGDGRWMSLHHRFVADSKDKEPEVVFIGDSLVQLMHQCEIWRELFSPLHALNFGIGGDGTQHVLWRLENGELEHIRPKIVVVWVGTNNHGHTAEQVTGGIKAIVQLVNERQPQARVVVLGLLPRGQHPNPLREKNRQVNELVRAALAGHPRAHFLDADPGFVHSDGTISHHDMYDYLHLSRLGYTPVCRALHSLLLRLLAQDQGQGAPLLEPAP
pPAFAH inh – pPAFAH enzyme inhibitors, primary screen, biochemical, fluorescence polarization, human; Platelet-activating factor acetylhydrolase (Homo sapiens), Q13093; recombinant pPAFAH, FP-rhodamine probe fluorescence polarization; inhibition, % at 3.39 µM; hit rate 1.5% among 330,000; AID 463082, 2010;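 active = inhibition above the mean inhibition across the screen plus 3 SD, cut at about 25% in these data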;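 also: inhibitors block binding of the rhodamine activity-based probe so polarization drops; 0% = enzyme with DMSO and 100% = wells lacking pPAFAH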
PME-1 inh – PME-1 inhibitors via competitive probe labeling, primary screen, biochemical, fluorescence polarization, FP-Rh probe, HTS; inhibition, % at 5.9 µM; Protein phosphatase methylesterase 1 (Homo sapiens), Q9Y570; recombinant PME-1; AID 2130, 2009; hit rate 0.53% among 320,000;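 active = inhibition above the campaign mean of all compounds plus 3 SD, cut at about 26% in these data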;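 also: competitive labeling of PME-1 active site by serine hydrolase directed probe; 0% = PME-1 with DMSO and 100% = wells lacking PME-1 enzyme; inhibitors block probe labeling so polarization falls and inhibition rises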
PAFAH1B2 inh – PAFAH1B2 enzyme inhibitors, primary screen, biochemical, fluorescence polarization, human; Platelet-activating factor acetylhydrolase IB subunit alpha2 (Homo sapiens), P68402; recombinant PAFAH1B2, FP-rhodamine activity probe; inhibition, % at 3.39 µM; hit rate 1.2% among 340,000; AID 492953, 2010;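 active = inhibition above the mean of all tested compounds plus 3 SD, cut at about 24% in these data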;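 also: 0% = enzyme with DMSO and 100% = wells lacking PAFAH1B2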
Target sequence (P68402 whole entry, looked up): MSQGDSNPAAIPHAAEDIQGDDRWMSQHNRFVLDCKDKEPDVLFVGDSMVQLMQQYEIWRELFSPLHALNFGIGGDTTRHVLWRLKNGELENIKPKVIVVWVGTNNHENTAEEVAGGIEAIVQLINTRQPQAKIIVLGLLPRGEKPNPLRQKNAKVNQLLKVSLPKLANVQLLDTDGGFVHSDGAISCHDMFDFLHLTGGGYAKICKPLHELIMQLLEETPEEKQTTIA
PAFAH2 inh – PAFAH2 enzyme inhibitors, primary screen, biochemical, fluorescence polarization, human. recombinant PAFAH2, FP-rhodamine activity probe. Platelet-activating factor acetylhydrolase 2, cytoplasmic (Homo sapiens), Q99487. hit rate 0.99% among 340,000. AID 492956, 2010. inhibition, % at 3.39 µM;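 active = inhibition above the mean over all tested compounds plus 3 SD, cut at about 30% in these data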;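 also: inhibitors block probe labeling of enzyme so polarization drops; 0% = enzyme with DMSO and 100% = wells lacking PAFAH2 protein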
Fam108B counter – mouse Fam108B serine hydrolase inhibitors, primary screen, counter-screen for RBBP9 inhibitor project, biochemical, fluorescence polarization; recombinant Fam108B, FP-Rh probe fluorescence polarization; inhibition, % at 9.51 µM; hit rate 0.33% among 300,000;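 active = inhibition above the screen mean inhibition plus 3 SD, computed separately per campaign, cut at about 18% in these data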;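 also: inhibitors lower polarization as less probe binds the enzyme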
PAFAH2 FP conf – PAFAH2 enzyme inhibitors, confirmation, biochemical, fluorescence polarization, human; shares compounds with PAFAH2 inh; hit rate 65% among 2,300; recombinant PAFAH2, FP-rhodamine activity probe; inhibition, % at 3.39 µM;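 active = mean inhibition over three repeats above a set limit taken from the earlier primary screen, cut at about 30% in these data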;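 also: inhibitor blocks binding of rhodamine activity probe so polarization falls; 0% = enzyme with DMSO and 100% = wells lacking PAFAH2 protein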
The depositor's hits bear a star; . = not tested or not shown. Only some compounds are listed: those with a hit (about 2.9% of all), similar ones and a draw of the others.

SMILES | PAFAH1B3 inh | pPAFAH inh | PME-1 inh | PAFAH1B2 inh | PAFAH2 inh | Fam108B counter | PAFAH2 FP conf
CCCN(CCC)Cc1c(C(=O)N/N=C/CCc2ccccc2)nnn1-c1nonc1N | 7 | 4 | -3 | 11 | 0 | -2 | .
O=C(COC(=O)/C=C/c1ccc(S(=O)(=O)N2CCOCC2)cc1)NCc1ccccc1 | 2 | 3 | 0 | 0 | 49* | 4 | 30*
O=C(CNS(=O)(=O)c1ccccc1)Nc1cccc([N+](=O)[O-])c1 | 0 | 4 | 0 | 5 | 9 | 0 | .
O=C(COC(=O)c1c[nH]c2ccccc12)NC1CCCC1 | 10 | 14 | 0 | 5 | 72* | . | 68*
Cc1nc(NC(=O)COC(=O)CCc2ccccc2)c(Cl)cc1Cl | 2 | 12 | . | 7 | 2 | . | .
CCCCNC(=O)COC(=O)c1ccc(N(C)C)cc1 | 8 | 17 | 0 | -1 | 76* | 0 | 76*
O=C(COC(=O)c1cccs1)Nc1ccc(F)c(F)c1 | 4 | 9 | 0 | -1 | 79* | . | 81*
O=S(=O)(Nc1cccc(-c2cn3c(n2)SCC3)c1)c1ccccc1 | 9 | 24 | 10 | 3 | 4 | -5 | .
CCCCn1c(N)c(N(CCOC)C(=O)c2ccc(N3C(=O)c4ccccc4C3=O)cc2)c(=O)[nH]c1=O | 3 | . | . | 2 | -5 | . | .
Cc1cccc(C)c1N1CCN(C(=O)N2CCOCC2)CC1 | 2 | 2 | 7 | 1 | 44* | 1 | 44*
COc1ccc(C2OC(=O)c3ccccc3S2)cc1 (stereo unspecified) | 5 | 4 | -1 | 3 | 86* | 4 | 78*
COc1ccc(CCC(=O)N2CCCC(Nc3ccc(C)c(C)c3)C2)cc1OC (stereo unspecified) | 7 | 3 | 4 | 4 | 6 | 1 | .
O=C(COC(=O)/C=C/c1ccccc1)NCC1CCCO1 (stereo unspecified) | -1 | 11 | -6 | 3 | 37* | 5 | 23
Cn1cc(C=C2C(=O)OC3(CCCCC3)OC2=O)c2ccccc21 | 7 | 6 | 1 | 16 | 46* | 3 | 46*
N/C(CC(=O)Nc1ccc(F)c(Cl)c1)=N\OC(=O)c1cccs1 | -1 | -4 | -1 | 10 | 48* | -3 | 36*
N/C(CS(=O)(=O)c1ccccc1)=N\OC(=O)c1ccc(F)cc1 | 5 | 9 | 1 | 3 | 52* | -2 | 40*
COC(=O)C1(CC2CC(c3cccc(Br)c3)=NO2)CCN(C(=O)OC(C)(C)C)CC1 (stereo unspecified) | 5 | 2 | -4 | 1 | -2 | 1 | .
Cc1ccc(N(C(=O)CS(=O)CC(=O)Nc2ccc(F)cc2)C(C)C(=O)NC(C)(C)C)cc1 (stereo unspecified) | 4 | 2 | -3 | 5 | 4 | 0 | .
COc1cccc(CC(=O)OCC(=O)NC2(C#N)CCCC2)c1 | 6 | 2 | 1 | 3 | 3 | . | .
O=C(Nc1cccc(S(=O)(=O)NC2=NCCC2)c1)c1cnc(Cl)c(Cl)c1 | 2 | -2 | -3 | 7 | -1 | . | .
O=c1oc(-c2ccc(F)cc2)nc2ccsc12 | 7 | -1 | -9 | -2 | 48* | -3 | 34*
CN(C)c1ccc(C=Nc2ccc(N(C)C)cc2)cc1 | 5 | 19 | 9 | 6 | 0 | 6 | .
O=C(/C=C/CCc1ccc2c(c1)OCO2)N1CCCCC1 | -6 | 6 | . | 11 | -7 | . | .

Bioassay records (PubChem BioAssay)
